Measurements from paper PMC7819943, “Rice protein-binding microarrays: a tool to detect cis-acting elements near promoter regions in rice”.
Over roughly 39,000 sequences, “fluorescence intensity (a.u.)” has its median near 4,300; the highest 2% begin near 39,000. The sample as a whole holds a higher share of the highest values than the screen did.

Target: T1, OsSMF1 (Oryza sativa, UniProt Q6ZLB0 1-436)
T1 sequence: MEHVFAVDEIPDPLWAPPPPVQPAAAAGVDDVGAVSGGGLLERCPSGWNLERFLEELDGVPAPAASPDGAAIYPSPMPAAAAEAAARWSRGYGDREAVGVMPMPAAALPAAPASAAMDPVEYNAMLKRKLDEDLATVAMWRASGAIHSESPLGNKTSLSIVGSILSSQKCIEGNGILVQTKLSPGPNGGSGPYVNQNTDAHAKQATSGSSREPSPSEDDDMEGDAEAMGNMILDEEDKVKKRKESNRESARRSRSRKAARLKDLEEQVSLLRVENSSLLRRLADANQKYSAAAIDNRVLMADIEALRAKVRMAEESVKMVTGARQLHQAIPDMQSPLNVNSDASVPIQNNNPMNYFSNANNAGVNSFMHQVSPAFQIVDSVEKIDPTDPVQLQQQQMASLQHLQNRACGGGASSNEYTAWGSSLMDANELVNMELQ
Experiment: protein-binding microarray (RPBM); PBS, 2% BSA, 51.3 ng/ul salmon testes DNA, 50 uM zinc acetate, 200 nM TF, 25 C, 1 h; high values mean tight binding
Conditions: protein: recombinant; tags: N-terminal polyhistidine and DsRed monomer fusion (pET32a); chain copies: 2; label: CyDye5-dUTP incorporated in the synthesized complementary strand; 3' TTTTT single-stranded linker to array surface; dsDNA, one strand shown
Procedure, shortened: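 In PBS with 2% BSA, salmon testes DNA and 50 µM zinc acetate, 200 nM protein was incubated on a custom Agilent array at 25 °C for 1 h and then washed off. The array had been made double-stranded by primer extension with Cy5-dUTP and blocked with 2% BSA. The proteins were transcription factors fused N-terminally to polyhistidine and DsRed, expressed in E. coli BL21-CodonPlus and purified on Ni–NTA. The binding signal is per-feature fluorescence intensity (arbitrary units) from an Axon 4000B scanner.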

| Sequence | binding signal |
| --- | --- |
| TTATGGACTGATATGGGCCGTTGGATTGGTTTCGGTTTTGCGGAGTCACCTAGTGCAG | 5480 fluorescence intensity (a.u.) |
| TTACCCTTAGTCATTTGACCCTATTACATGTGGGACCCACCGGAGTCACCTAGTGCAG | 3900 fluorescence intensity (a.u.) |
| TTGGACAAATCATTTGGCAAAATTTCAAAGTTTTGAATCTCGGAGTCACCTAGTGCAG | 28600 fluorescence intensity (a.u.) |
| ATTTAATGTTGTCCTAGCTAGATCCATCCAAGGCTCCAAACGGAGTCACCTAGTGCAG | 3590 fluorescence intensity (a.u.) |
| CACCGCTACCTACGTTGTCGCCACCCACGTCAATAATCCTCGGAGTCACCTAGTGCAG | 6310 fluorescence intensity (a.u.) |
| CCCCATCCTAGATGGAACAACCACGTCATCTCATGGGTGACGGAGTCACCTAGTGCAG | 14800 fluorescence intensity (a.u.) |
| AACTCCGAGCGTTGCTATGGGAGTTCCGTAAAATAGTAATCGGAGTCACCTAGTGCAG | 39300 fluorescence intensity (a.u.) |
| CTATATTTTACTATAAGCTTAATCAAACTTCAAAATATTTCGGAGTCACCTAGTGCAG | 14400 fluorescence intensity (a.u.) |
| GTAACGTACGACCGTTGTCATCGTAGACGCTTCCCGGATTCGGAGTCACCTAGTGCAG | 45700 fluorescence intensity (a.u.) |
| TGTACACGCGCAGGGCGGCCCTGGCGTTGCTGACGTGGCGCGGAGTCACCTAGTGCAG | 42500 fluorescence intensity (a.u.) |
| ATGTCGCTGTGGCTCATCCGGCCCAAGCCCATTTCCCCACCGGAGTCACCTAGTGCAG | 29500 fluorescence intensity (a.u.) |
| ATTACATACTAATTACATATGTAAGTGAGGTGTAACTACTCGGAGTCACCTAGTGCAG | 4160 fluorescence intensity (a.u.) |
| AGCGGACGCGCGGTATGGTCGATGGATGATGACACACGGTCGGAGTCACCTAGTGCAG | 5210 fluorescence intensity (a.u.) |
| GTATTGAGAATTGTATGACTAATCAATGTTGCCTTACTTACGGAGTCACCTAGTGCAG | 5200 fluorescence intensity (a.u.) |
| GTTACGACAAGTGCCACAAACCAGCAGAAGCAAAGGTAGACGGAGTCACCTAGTGCAG | 47900 fluorescence intensity (a.u.) |
| GGCTTCCCGCGCCACAAGCTTTGCCGCCACCTCCTCCTCGCGGAGTCACCTAGTGCAG | 3230 fluorescence intensity (a.u.) |
| CGCCATCGCCAACGCCAACGCCTCCGCGGACTCCATTGTCCGGAGTCACCTAGTGCAG | 3650 fluorescence intensity (a.u.) |
| GCGTGCCGAAGGTGTGTCCCCTGCACCGGCTCCGGCAGGTCGGAGTCACCTAGTGCAG | 9960 fluorescence intensity (a.u.) |
| CTAATTGAAATCACAAATGCTGAGTTGCTGACATGCACCACGGAGTCACCTAGTGCAG | 4570 fluorescence intensity (a.u.) |
| ACCACGACCACCACAACACCACCACCTCTTCTCCTAGTCACGGAGTCACCTAGTGCAG | 3570 fluorescence intensity (a.u.) |
| GAGCCGCTGATCCGCTGCACGGCGGCGCGGAGCGCGTCGACGGAGTCACCTAGTGCAG | 39100 fluorescence intensity (a.u.) |

| Sequence | binding signal |
| --- | --- |
| CAACCTCCGATTTCCAAATCCAGTTGTCTTCTTCTTCCCCCGGAGTCACCTAGTGCAG | 7150 fluorescence intensity (a.u.) |
| GAGATGGGAGGAGAGCTAGCTAGCCGCCGAGGCTGAGCTCCGGAGTCACCTAGTGCAG | 40600 fluorescence intensity (a.u.) |
| GTGTGCCGCCGCCGCTGACTCCGGAGGGAGAGGACGAGCTCGGAGTCACCTAGTGCAG | 3320 fluorescence intensity (a.u.) |
| TCACTGCGTGCATGTATGTACGTGGATTGTCCAATTACAACGGAGTCACCTAGTGCAG | 3300 fluorescence intensity (a.u.) |
| ACAATTACTGTATTGTGCATATAAGCTGCATATCTATCACCGGAGTCACCTAGTGCAG | 39900 fluorescence intensity (a.u.) |
| AGGTGCAGATGCTACTACTGATCTGGAACAGTGATCTCCACGGAGTCACCTAGTGCAG | 3180 fluorescence intensity (a.u.) |
| TAAGCGCCACATCAGTGCCACGTCGGATGAAGACCGAGTCCGGAGTCACCTAGTGCAG | 25000 fluorescence intensity (a.u.) |
| ACTGCCGGTTCAACTGCTCCACGGCTCCACTCCACGCATCCGGAGTCACCTAGTGCAG | 43300 fluorescence intensity (a.u.) |
| CAGGAATTGAACTATTAAGATCCATTATGTTGCTCTAAAACGGAGTCACCTAGTGCAG | 3310 fluorescence intensity (a.u.) |
| GGAGAAAATTGCGGAGGGGATCCACAGTTCCAGCCGCGTGCGGAGTCACCTAGTGCAG | 3190 fluorescence intensity (a.u.) |
| CTGTATTCATTAGGGTGGGACTGTATACTATAGTTATTATCGGAGTCACCTAGTGCAG | 3190 fluorescence intensity (a.u.) |
| TAGAAAGTGCCCAATTAGTATAGGTATAGATAGATAGACTCGGAGTCACCTAGTGCAG | 51000 fluorescence intensity (a.u.) |
| ATGATAACTTTTATGGTTTTGGCCGTCTGGGGATCGGAATCGGAGTCACCTAGTGCAG | 65500 fluorescence intensity (a.u.) |
| TTGGCCACCTCCACCTCACTCGCATGAAGGCTAAGTGAGCCGGAGTCACCTAGTGCAG | 4160 fluorescence intensity (a.u.) |
| TTATAACACAAAACACATATGAAGCGCACTCTACCACGCACGGAGTCACCTAGTGCAG | 32200 fluorescence intensity (a.u.) |
| ATGAAAGGGAATGTGTGGTGGAGGAGGTGGCTGAGAGATTCGGAGTCACCTAGTGCAG | 3340 fluorescence intensity (a.u.) |
| AGAAAATGTGGAATGACGCAAATGCCCTTCTGCCTCCTCGCGGAGTCACCTAGTGCAG | 5440 fluorescence intensity (a.u.) |
| CTCCTAGCAGCAACAGGGCCACGTTTGCTCTGCGAACAGGCGGAGTCACCTAGTGCAG | 4590 fluorescence intensity (a.u.) |
| CATGTTTGTGAAGTGACGTATTACATATTGATCTATTTGACGGAGTCACCTAGTGCAG | 8700 fluorescence intensity (a.u.) |
| AATATCATCCGTGTCACTACCTAGCTCCTGCATGCTCTGCCGGAGTCACCTAGTGCAG | 4560 fluorescence intensity (a.u.) |
| GGCGGAGAGGGTATGGACAACAGCGCCGAGGTGGCGTGGCCGGAGTCACCTAGTGCAG | 5480 fluorescence intensity (a.u.) |
